Inconclusive results are not listed. The source made the active and inactive calls.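 The calls were made as follows, unless noted: active = aptamer binding inhibition above 30%, about 3 SD of noise from non-fluorescent compounds; inactive = inhibition at or below 30%.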
Key:
[1] = yeast TOR pathway RPL19A-GFP modulators, primary screen, cell-based, S. cerevisiae, multiplex flow cytometry (AID 1862; in the data active = percent of DMSO control GFP below about 86%;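 also: lower values mimic rapamycin by blocking the RPL19A rise seen in DMSO cells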); details: S. cerevisiae RPL19A-GFP strain, flow cytometry fluorescence, 3 h; at 10 µM; stronger effect = lower value
[2] = modulators of MEP2-GFP levels in yeast, primary screen, S. cerevisiae, multiplex flow cytometry (AID 1867;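 active = GFP response, as percent of the DMSO control, above the screen-wide mean plus 3 SD, about 139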;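 also: median GFP channel fluorescence of barcode-gated MEP2-GFP cells measured by flow cytometry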); details: S. cerevisiae MEP2-GFP strain, 3 h, at 10 µM, stronger effect = higher value, 100% means same as DMSO wells
[3] = modulators of CIT2-GFP expression in yeast, primary screen, S. cerevisiae, GFP fusion, multiplex flow cytometry (AID 1870;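 active = percent response above a set limit, the screen-wide mean plus 3 SD, cut at about 130% in these data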;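 also: barcoded CIT2-GFP strain pooled with four other GFP strains with rapamycin as positive control; median GFP fluorescence per well over plate mean of DMSO wells so 100% = DMSO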); details: 3 h, at 10 µM, stronger effect = higher value
[4] = modulators of LAP4-GFP expression in yeast, primary screen, S. cerevisiae, multiplex flow cytometry (AID 1873;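 active = GFP signal, as percent of the solvent control, above the screen mean plus 3 SD, about 149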); details: 3 h, at 10 µM, stronger effect = higher value
[5] = modulators of AGP1-GFP expression in yeast TOR pathway, primary screen, cell-based, multiplex flow cytometry, S. cerevisiae (AID 1887;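 active = GFP signal above the screen-wide mean plus 3 SD, that is over about 124.5% of the solvent control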;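 also: AGP1-GFP fusion strain of S. cerevisiae within a five-strain barcoded multiplex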); details: 3 h, at 10 µM, stronger effect = higher value
[6] = inhibitors of CD8+ T cell-vesicle binding, pilot screen, LFA-1/ICAM-1 modulator project, MLPCN validation set, flow cytometry (AID 2523;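 active = response below a set limit, under 55% cells CD8-positive and vesicle-bound, and CD8 cells' 90th-percentile brightness under 279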;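 as to vesicle binding response: mean PE anti-B7-1 fluorescence of CD8+ cells relative to row control; 100% = QL9-loaded vesicles with DMSO vehicle in the same plate row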); details: 2C mouse CD8+ T cells, at 7 µM, stronger effect = lower value; double positive events: measured here: CD8+/vesicle+ event percentage
[7] = target: Integrin beta-1 (Homo sapiens) + Integrin alpha-4 (Homo sapiens) (UniProt P13612+P05556); experiment: inhibition of HUTS-21 binding to VLA-4, pilot screen, VLA-4 allosteric modulator project, U937 cells, HUTS-21 mAb, flow cytometry, validation set (AID 2674;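 active = inhibition above 50%, about 3 SD of the validation set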;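 also: antibody binding induced by the VLA-4 ligand LDV present at three times its Kd; 0% = LDV ligand with antibody and no compound and 100% = antibody without LDV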); details: HUTS-21 LIBS mAb binding, at 6.7 µM, stronger effect = higher value, binding induced by LDV ligand
Chain of Integrin beta-1 (Homo sapiens) + Integrin alpha-4 (Homo sapiens) (P05556 whole entry, looked up): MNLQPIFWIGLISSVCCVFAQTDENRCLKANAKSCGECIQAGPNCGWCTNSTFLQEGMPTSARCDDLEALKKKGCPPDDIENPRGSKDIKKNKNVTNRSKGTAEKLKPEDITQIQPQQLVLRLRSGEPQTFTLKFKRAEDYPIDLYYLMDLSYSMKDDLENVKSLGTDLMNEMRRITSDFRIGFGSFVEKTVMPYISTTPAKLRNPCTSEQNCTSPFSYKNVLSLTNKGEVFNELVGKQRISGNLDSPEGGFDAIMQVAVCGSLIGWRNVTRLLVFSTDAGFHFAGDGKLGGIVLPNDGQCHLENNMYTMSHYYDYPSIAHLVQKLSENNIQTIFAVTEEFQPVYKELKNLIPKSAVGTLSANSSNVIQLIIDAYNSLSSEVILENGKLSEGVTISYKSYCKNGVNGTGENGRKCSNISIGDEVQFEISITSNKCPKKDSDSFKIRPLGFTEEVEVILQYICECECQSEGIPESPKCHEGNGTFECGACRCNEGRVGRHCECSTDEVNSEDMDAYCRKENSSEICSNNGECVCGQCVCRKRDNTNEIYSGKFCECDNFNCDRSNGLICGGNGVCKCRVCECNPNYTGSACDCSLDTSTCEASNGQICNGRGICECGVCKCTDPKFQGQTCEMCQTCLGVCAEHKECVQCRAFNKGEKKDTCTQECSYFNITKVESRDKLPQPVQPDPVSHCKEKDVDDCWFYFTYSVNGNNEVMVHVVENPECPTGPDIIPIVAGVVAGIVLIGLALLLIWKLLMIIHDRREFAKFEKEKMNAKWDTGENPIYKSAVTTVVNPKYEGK
Chain of Integrin beta-1 (Homo sapiens) + Integrin alpha-4 (Homo sapiens) (P13612 whole entry, looked up): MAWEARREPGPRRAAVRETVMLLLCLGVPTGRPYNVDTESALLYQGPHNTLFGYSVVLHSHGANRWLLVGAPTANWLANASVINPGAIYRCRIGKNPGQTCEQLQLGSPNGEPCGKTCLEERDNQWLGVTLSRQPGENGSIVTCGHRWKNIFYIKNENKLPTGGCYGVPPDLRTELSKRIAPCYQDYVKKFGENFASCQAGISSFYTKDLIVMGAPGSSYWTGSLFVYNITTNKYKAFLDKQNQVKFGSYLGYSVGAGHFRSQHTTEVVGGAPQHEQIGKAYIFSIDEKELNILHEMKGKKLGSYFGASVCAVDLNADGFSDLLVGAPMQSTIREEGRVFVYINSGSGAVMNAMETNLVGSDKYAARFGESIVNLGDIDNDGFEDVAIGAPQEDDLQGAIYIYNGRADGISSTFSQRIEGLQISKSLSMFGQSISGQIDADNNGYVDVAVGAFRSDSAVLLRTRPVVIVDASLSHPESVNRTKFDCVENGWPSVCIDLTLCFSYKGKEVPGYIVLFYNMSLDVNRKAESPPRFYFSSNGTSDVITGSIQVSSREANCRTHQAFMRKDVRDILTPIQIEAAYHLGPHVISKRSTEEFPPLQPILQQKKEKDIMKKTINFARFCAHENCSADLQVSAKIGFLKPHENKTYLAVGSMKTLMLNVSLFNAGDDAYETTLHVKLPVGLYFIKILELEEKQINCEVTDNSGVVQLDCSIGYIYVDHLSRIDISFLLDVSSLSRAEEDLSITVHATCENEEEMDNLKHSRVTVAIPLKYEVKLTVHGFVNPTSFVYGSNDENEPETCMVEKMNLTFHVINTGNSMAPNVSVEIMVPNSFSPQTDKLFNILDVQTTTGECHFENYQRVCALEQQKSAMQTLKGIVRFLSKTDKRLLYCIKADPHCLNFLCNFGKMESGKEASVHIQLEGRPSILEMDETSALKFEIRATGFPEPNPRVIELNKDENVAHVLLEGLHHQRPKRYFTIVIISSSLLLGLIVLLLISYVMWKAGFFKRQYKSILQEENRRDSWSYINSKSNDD

[8] = superoxide lowering in aged yeast cells, pilot screen, validation compound set (AID 2706;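 active = superoxide response below 65% of plate, a cut near 3 SD across the whole screen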;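 also: yeast exposed to compound for one week at 30 degrees C before staining; 100% = mean of all compound wells on the same plate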); details: S. cerevisiae aging, superoxide DHE fluorescence; at 10 µM; stronger effect = lower value
[9] = target: Beta-adrenergic receptor kinase 1 (Homo sapiens) (UniProt P25098); experiment: GRK2 binders displacing RNA aptamer, biochemical, validation, human GRK2, bead flow cytometry (AID 488806); details: bead-bound GRK2, FAM-aptamer displacement, at 10 µM, stronger effect = higher value
Chain of Beta-adrenergic receptor kinase 1 (Homo sapiens) (P25098 whole entry, looked up): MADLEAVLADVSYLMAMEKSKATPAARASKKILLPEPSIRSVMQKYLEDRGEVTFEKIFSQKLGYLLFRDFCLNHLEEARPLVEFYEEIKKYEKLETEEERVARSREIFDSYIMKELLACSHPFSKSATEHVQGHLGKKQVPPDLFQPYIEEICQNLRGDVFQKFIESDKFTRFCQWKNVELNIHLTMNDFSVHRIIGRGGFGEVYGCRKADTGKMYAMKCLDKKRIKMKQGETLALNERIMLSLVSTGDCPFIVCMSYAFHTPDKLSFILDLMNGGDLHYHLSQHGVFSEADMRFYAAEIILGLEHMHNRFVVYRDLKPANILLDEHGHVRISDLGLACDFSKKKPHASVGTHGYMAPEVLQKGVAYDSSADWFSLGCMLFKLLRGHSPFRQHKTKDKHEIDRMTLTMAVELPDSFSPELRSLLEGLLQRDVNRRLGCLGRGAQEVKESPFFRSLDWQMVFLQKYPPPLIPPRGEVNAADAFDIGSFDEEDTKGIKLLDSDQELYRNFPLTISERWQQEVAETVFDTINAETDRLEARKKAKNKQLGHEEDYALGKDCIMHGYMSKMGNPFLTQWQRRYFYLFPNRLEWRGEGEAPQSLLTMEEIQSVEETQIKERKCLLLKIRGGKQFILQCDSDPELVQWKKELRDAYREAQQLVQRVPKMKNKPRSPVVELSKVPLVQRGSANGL

[10] = target: Beta-2 adrenergic receptor (Homo sapiens) (UniProt P07550); experiment: beta2AR agonists driving receptor internalization, pilot screen, cell-based, FAP fluorogen, flow cytometry, validation set (AID 504459;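 active = percent response above 42, roughly 3 SD of non-fluorescent test compounds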;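 also: agonist-driven loss of surface beta2AR via internalization measured by FAP dye flow cytometry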); details: Am2.2-beta2AR cells, FAP surface receptor flow cytometry; at 10 µM; stronger effect = higher value
Chain of Beta-2 adrenergic receptor (Homo sapiens) (P07550 whole entry, looked up): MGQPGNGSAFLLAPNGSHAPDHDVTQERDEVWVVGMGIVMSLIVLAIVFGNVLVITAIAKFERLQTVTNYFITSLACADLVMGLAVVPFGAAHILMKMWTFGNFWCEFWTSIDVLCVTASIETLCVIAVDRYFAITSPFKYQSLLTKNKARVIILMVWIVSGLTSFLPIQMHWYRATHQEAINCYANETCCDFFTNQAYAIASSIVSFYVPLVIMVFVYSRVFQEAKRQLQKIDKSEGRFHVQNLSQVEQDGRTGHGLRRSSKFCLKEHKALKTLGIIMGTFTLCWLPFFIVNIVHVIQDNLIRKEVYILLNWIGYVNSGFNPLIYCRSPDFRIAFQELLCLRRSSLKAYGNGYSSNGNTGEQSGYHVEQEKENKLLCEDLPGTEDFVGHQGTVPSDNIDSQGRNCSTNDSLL

[11] = target: AP-2 complex subunit beta (Homo sapiens) (UniProt P63010); experiment: inhibitors of arrestin peptide binding to AP2, pilot screen, biochemical, validation set, GST-AP2 beads, flow cytometry (AID 504541;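 active = inhibition above 54%, about 3 SD of non-fluorescent compounds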;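 also: AP2 carries R879A mutation and is captured from E. coli lysate; bead-bound FITC arrestin peptide fluorescence measuring arrestin peptide binding to AP2; 0% = DMSO wells and 100% = excess unlabeled arrestin peptide control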); details: FITC arrestin peptide, at 10 µM, stronger effect = higher value, AP2 beta2 appendage fragment, R879A mutant
Chain of AP-2 complex subunit beta (Homo sapiens) (P63010 whole entry, looked up, the tested form may be a part, one chain of several): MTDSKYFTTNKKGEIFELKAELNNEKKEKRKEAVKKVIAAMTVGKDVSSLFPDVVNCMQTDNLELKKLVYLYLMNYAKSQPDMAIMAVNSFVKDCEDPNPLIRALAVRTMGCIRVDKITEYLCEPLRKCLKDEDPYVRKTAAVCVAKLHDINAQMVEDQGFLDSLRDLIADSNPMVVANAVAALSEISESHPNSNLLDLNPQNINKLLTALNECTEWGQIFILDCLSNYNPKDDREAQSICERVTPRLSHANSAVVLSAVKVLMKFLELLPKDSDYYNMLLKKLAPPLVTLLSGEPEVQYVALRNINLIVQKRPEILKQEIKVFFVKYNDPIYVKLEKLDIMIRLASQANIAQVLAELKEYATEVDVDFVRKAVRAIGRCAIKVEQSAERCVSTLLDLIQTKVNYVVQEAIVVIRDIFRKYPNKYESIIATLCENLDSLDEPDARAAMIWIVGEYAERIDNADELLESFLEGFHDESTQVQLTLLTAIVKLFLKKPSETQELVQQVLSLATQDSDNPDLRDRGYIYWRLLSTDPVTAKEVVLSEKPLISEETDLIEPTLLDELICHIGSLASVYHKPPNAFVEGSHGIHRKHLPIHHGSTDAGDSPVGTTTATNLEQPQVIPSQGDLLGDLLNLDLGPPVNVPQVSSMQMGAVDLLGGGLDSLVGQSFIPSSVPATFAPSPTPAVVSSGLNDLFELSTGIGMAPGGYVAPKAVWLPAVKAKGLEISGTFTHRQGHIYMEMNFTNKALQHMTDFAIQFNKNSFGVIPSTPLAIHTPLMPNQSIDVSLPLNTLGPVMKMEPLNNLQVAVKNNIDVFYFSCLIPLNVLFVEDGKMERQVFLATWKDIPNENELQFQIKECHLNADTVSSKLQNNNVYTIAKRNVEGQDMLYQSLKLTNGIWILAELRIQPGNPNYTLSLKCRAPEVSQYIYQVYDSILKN

[12] = yeast V-ATPase proton transport modulators, S. cerevisiae, pHLuorin, HTS validation (AID 504600; in the data active = response above about 15%;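 also: plate controls were DMSO for no effect and reference compound for full effect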); details: S. cerevisiae pHLuorin cytosolic pH, at 10 µM, stronger effect = higher value
[13] = system: anti-desmoglein-3 scFv antibody binding to human DSG3; experiment: inhibitors of anti-DSG3 scFv binding to DSG3, pilot screen, biochemical, validation compound set, bead-based, flow cytometry (AID 588368;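 active = binding below the plate cutoff, the plate median minus 3 SD, with a reading above zero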;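 also: signal is the median channel fluorescence of bead-bound GFP antibody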); details: Protein G beads, DSG3-Fc, scFv-GFP binding, at 10 µM, stronger effect = lower value
[14] = inhibitors of fungal efflux pumps CDR1, CDR2, MDR1, pilot screen, validation compound set, multiplex, phenotypic (AID 588506;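 active = efflux inhibition above 0.42, the validation set average plus 4 SD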;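 also: Nile Red retained in cells so higher fluorescence means more efflux inhibition; 0 = negative control wells and 1 = enniatin B 25 µM full block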); details: S. cerevisiae pump-expressing triplex, Nile Red efflux flow cytometry; at 10 µM; stronger effect = higher value; the pumps come from Candida albicans
[15] = target: ATP-binding cassette sub-family B member 6 (Homo sapiens) (UniProt Q9NP58); experiment: ABCB6 transporter inhibitors, pilot screen, K562-ABCB6 cells, flow cytometry, validation set (AID 588550;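 active = inhibition above the screen-wide mean plus 3 SD, about 51%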;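 also: 0% = DMSO wells and 100% = benzethonium chloride 70 µM positive control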); details: K562-ABCB6 porphyrin accumulation, 1 h, at 10 µM, stronger effect = higher value
Chain of ATP-binding cassette sub-family B member 6 (Homo sapiens) (Q9NP58 whole entry, looked up): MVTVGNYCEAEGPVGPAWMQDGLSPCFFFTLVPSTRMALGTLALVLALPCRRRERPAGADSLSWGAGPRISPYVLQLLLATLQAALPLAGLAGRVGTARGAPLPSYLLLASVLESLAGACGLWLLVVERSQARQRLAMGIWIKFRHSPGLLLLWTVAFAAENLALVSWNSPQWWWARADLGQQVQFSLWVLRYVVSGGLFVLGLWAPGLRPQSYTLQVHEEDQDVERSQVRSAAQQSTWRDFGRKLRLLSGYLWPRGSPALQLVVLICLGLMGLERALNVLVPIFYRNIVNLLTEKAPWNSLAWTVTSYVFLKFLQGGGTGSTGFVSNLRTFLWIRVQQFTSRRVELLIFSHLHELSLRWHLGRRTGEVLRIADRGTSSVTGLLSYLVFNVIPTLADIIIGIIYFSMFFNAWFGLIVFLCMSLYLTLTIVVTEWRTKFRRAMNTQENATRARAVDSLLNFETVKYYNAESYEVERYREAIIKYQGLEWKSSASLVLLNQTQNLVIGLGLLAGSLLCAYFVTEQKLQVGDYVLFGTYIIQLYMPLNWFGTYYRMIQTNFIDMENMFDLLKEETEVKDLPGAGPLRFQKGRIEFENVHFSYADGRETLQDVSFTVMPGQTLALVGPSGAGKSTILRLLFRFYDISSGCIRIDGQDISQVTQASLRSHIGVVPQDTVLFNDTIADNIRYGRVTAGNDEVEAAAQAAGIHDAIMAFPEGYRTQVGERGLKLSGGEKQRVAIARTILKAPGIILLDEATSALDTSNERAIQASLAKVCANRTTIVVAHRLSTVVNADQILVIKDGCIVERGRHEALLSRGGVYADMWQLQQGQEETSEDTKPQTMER

[16] = promoters of myeloid differentiation in arrested cells, primary screen, cell-based, GFP/MAC1 double positive, flow cytometry, validation set (AID 588685;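 active = differentiation response of at least 50%, scaled between solvent and reference control, from cells with both markers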;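 also: compound exposure lasts four days before antibody staining and flow analysis; 0% = DMSO wells and 100% = 5 µM fulvestrant positive control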); details: ER-HoxA9 marrow cells, stronger effect = higher value, normalized: vehicle 0, fulvestrant 100

COc1cc(OC)c(-c2nc3cnccc3n2C)cc1OC
61.8%: double positive events [6]
inactive: percent of DMSO control GFP [1] 104% | GFP response vs DMSO [2] 100% | percent response of DMSO control [3] 115% | GFP response vs DMSO [4] 103% | GFP response, % of DMSO [5] 102% | vesicle binding response [6] 192% | inhibition [7] -4.6% | superoxide response (% of plate) [8] 97% | aptamer binding inhibition [9] 0% | response [10] -4.1% | inhibition [11] -2.31% | response [12] 4.97% | binding (% of control) [13] 97.6% | efflux inhibition (fraction of control) [14] -0.01 | inhibition [15] -11% | differentiation response [16] 3.18%

Cc1ccc2c(ccc(=S)n2C)c1
54.1%: double positive events [6]
active: vesicle binding response [6] 44.4%
inactive: percent of DMSO control GFP [1] 103% | GFP response vs DMSO [2] 97.2% | percent response of DMSO control [3] 115% | GFP response vs DMSO [4] 93.3% | GFP response, % of DMSO [5] 102% | inhibition [7] 7.85% | superoxide response (% of plate) [8] 87.8% | aptamer binding inhibition [9] 4% | response [10] -14% | inhibition [11] -3.91% | response [12] 0.7% | binding (% of control) [13] 97.7% | efflux inhibition (fraction of control) [14] -0.01 | inhibition [15] 19% | differentiation response [16] 1.22%

COc1cc(CNCCc2c[nH]c3ccccc23)cc(Cl)c1OCC(N)=O
66.2%: double positive events [6]
inactive: percent of DMSO control GFP [1] 107% | GFP response vs DMSO [2] 97.4% | percent response of DMSO control [3] 102% | GFP response vs DMSO [4] 94% | GFP response, % of DMSO [5] 97.2% | vesicle binding response [6] 340% | inhibition [7] -7.25% | superoxide response (% of plate) [8] 102% | aptamer binding inhibition [9] -6% | response [10] 14.8% | inhibition [11] -2.94% | response [12] 1.24% | binding (% of control) [13] 99.9% | efflux inhibition (fraction of control) [14] 0.3 | inhibition [15] 0% | differentiation response [16] -10.4%

CC(C)C12CN3CC(C(C)C)(CN(C1)C3c1ccccc1O)C2=O (stereo not drawn)
inactive: percent of DMSO control GFP [1] 94.4% | GFP response vs DMSO [2] 120% | percent response of DMSO control [3] 104% | GFP response vs DMSO [4] 75.9% | GFP response, % of DMSO [5] 87% | vesicle binding response [6] 192% | inhibition [7] 10.3% | superoxide response (% of plate) [8] 94.7% | aptamer binding inhibition [9] 6% | response [10] -10.3% | inhibition [11] -9.47% | response [12] -6% | binding (% of control) [13] 99% | efflux inhibition (fraction of control) [14] 0.12 | inhibition [15] 5% | differentiation response [16] -6.55%
66.6%: double positive events [6]

COc1ccc(C2C(C(=O)c3ccco3)=C(O)C(=O)N2CC2CCCO2)cc1 (stereo not drawn)
62.9%: double positive events [6]
inactive: percent of DMSO control GFP [1] 102% | GFP response vs DMSO [2] 105% | percent response of DMSO control [3] 104% | GFP response vs DMSO [4] 99.3% | GFP response, % of DMSO [5] 95.3% | vesicle binding response [6] 351% | inhibition [7] -7.72% | superoxide response (% of plate) [8] 105% | aptamer binding inhibition [9] 3% | response [10] -3.98% | inhibition [11] 25.3% | response [12] -4.81% | binding (% of control) [13] 98.9% | efflux inhibition (fraction of control) [14] 0.05 | inhibition [15] 3% | differentiation response [16] -5.62%

OCCC1CN(Cc2ccccc2-c2ccco2)CCN1C1CCCC1 (stereo not drawn)
59%: double positive events [6]
inactive: percent of DMSO control GFP [1] 99% | GFP response vs DMSO [2] 97.6% | percent response of DMSO control [3] 93.1% | GFP response vs DMSO [4] 110% | GFP response, % of DMSO [5] 110% | vesicle binding response [6] 123% | inhibition [7] 12.5% | superoxide response (% of plate) [8] 95% | aptamer binding inhibition [9] 0% | response [10] -21.4% | inhibition [11] -16.3% | response [12] 4.26% | binding (% of control) [13] 101% | efflux inhibition (fraction of control) [14] 0.04 | inhibition [15] 1% | differentiation response [16] -3.02%

O=CNC1CCCc2c1[nH]c1ccc(Cl)cc21 (stereo not drawn)
inactive: percent of DMSO control GFP [1] 101% | GFP response vs DMSO [2] 96.2% | percent response of DMSO control [3] 100% | GFP response vs DMSO [4] 89.4% | GFP response, % of DMSO [5] 98.3% | vesicle binding response [6] 173% | inhibition [7] -5.64% | superoxide response (% of plate) [8] 113% | aptamer binding inhibition [9] 2% | response [10] 3.11% | inhibition [11] -3.47% | response [12] 0.49% | binding (% of control) [13] 95.9% | efflux inhibition (fraction of control) [14] -0.04 | inhibition [15] -3% | differentiation response [16] 8.06%
64.4%: double positive events [6]

Cc1ncc(CN2CCC(CO)(CCc3ccccc3)CC2)s1
62.3%: double positive events [6]
inactive: percent of DMSO control GFP [1] 101% | GFP response vs DMSO [2] 111% | percent response of DMSO control [3] 104% | GFP response vs DMSO [4] 102% | GFP response, % of DMSO [5] 110% | vesicle binding response [6] 98.1% | inhibition [7] 6.95% | superoxide response (% of plate) [8] 97.2% | aptamer binding inhibition [9] 2% | response [10] -0.43% | inhibition [11] -1.19% | response [12] 0.58% | binding (% of control) [13] 107% | efflux inhibition (fraction of control) [14] -0.07 | inhibition [15] 6% | differentiation response [16] -1.65%

CC(C)(C)C(=O)NC(=S)NNC(=O)c1ccncc1
inactive: percent of DMSO control GFP [1] 98.2% | GFP response vs DMSO [2] 104% | percent response of DMSO control [3] 101% | GFP response vs DMSO [4] 127% | GFP response, % of DMSO [5] 109% | vesicle binding response [6] 185% | inhibition [7] -7.08% | superoxide response (% of plate) [8] 88.6% | aptamer binding inhibition [9] -5% | response [10] -25% | inhibition [11] -3.36% | response [12] 2.56% | binding (% of control) [13] 105% | efflux inhibition (fraction of control) [14] -0.04 | inhibition [15] -5% | differentiation response [16] -7.94%
57.3%: double positive events [6]

Reference: PubChem BioAssay
